Among the data in ChEMBL document CHEMBL4513216, “Probing the Open Global Health Chemical Diversity Library for Multistage-Active Starting Points for Next-Generation Antimalarials” (ACS Infect Dis, 2020) are INHIBITION values, retold here.

Each structure is given as a SMILES string. Screen size: about 69,000 compounds; about 8,600 (12%) showed an effect of 50% or more. Many of the other results were omitted from the sample, so strong results are more common in it than they were.

The test system of this assay is Plasmodium berghei. Kind of assay: Screen against P. berghei liver stage (PbLuc), transformed with Luciferase, at 10uM. Format: functional, HepG2. To be noted: tested at 10 uM.
For the compound `NCCn1nc(C2CCN(Cc3ccccc3Cl)C2)c2nccnc21` (configuration not stated), the INHIBITION is reported as -49%.

`O=C(c1ccnnc1)N1C[C@H]2CCC[C@@]2(COCc2ccccn2)C1`: the INHIBITION amounted to 31.1%. To `Cc1cc(C)nc(NCCC(=O)Nc2ccc(Cn3cncn3)cc2)n1` belongs 55.1%; to `CCc1ccc(C2CC(=O)Nc3n[nH]cc32)o1` (configuration not stated), 26.9%; to `O=c1[nH]c(-c2cccnc2)nc2c1CCN(S(=O)(=O)N1CCCC1)C2`, 23.6%. Then `CCC(CC)S(=O)(=O)NC(=O)c1ccc2c(c1)ncn2C`, with 5.11%; and `Cc1ccccc1C(=O)NC1CCN(c2cnn(C)c2)C1=O` (configuration not stated), with 11.7%; and `Nc1nccc(C2CCCCN2Cc2cccc(F)c2)n1` (configuration not stated), with 52%. To `CCOc1ccc(-c2c(-c3ccccc3)ncn2C2CCNC2)cn1` (configuration not stated) belongs 24.8%.

Consider `CC(=O)N1CCN(C(=O)CCn2c(C)nc3ccccc3c2=O)CC1`, for which the INHIBITION was 8.665%. To `O=C(CCn1ccc2ccccc21)N1CCN(Cc2cccnc2)CC1` belongs 64.9%; to `Cc1cnn(CC(C)NCc2ccc(OCc3nccn3C)cc2)c1` (configuration not stated), -34%; to `CSc1ccc(-c2nc(CN3CCC(CN)C3)c(C)o2)cc1` (configuration not stated), -70.3%.

As to `CS(=O)(=O)N1Cc2ccccc2CC2(CCN(Cc3ccccn3)C2)C1` (configuration not stated), the INHIBITION is on record as 40%. To `Cc1ccsc1C(=O)N1CCC(Nc2cccnc2)CC1` belongs -36.6%; to `O=C(O)C1(Cc2ccc(Cl)cc2)CCN(c2ncccc2F)CC1`, 52%; to `CCOCCSc1nnc(Cc2ccccc2F)o1`, -19%. To `CCc1nc(C)ncc1C(=O)N1CCN(CC)c2ccccc21` belongs 47.7%; to `CCS(=O)(=O)N1CCc2onc(COc3ccccn3)c2C1`, 3.88%. Then `COc1ccnc(N2CCN(CC(=O)N3CCC(C)CC3)CC2)n1`, with -22.9%; and `COC(=O)CCNC(=O)c1ccc(OCc2ccccc2)nc1`, with -8.91%.

For `Cc1noc(C2(C)CCCN(C(=O)c3cnn(C)c3)C2)n1` (configuration not stated), the INHIBITION was 24.4%. Take `CCC(C(=O)N(C)CCC1=CCN(C)CC1)c1ccccc1` (configuration not stated): the INHIBITION worked out at 24%.

On to `Cc1noc(C)c1CNC(=O)Nc1ccc(N2CCOC2=O)cc1`, for which the INHIBITION is 13.9%. As to `Cc1cc(C)nc(N2CCOC(c3cc(CCO)[nH]n3)C2)n1` (configuration not stated), the INHIBITION is recorded as 2.99%. In the case of `c1cc(CN2CCc3ncc(CN4CCOCC4)n3CC2)cs1`, the INHIBITION came out at -36%. Then `COCCC(=O)N1CCCC(CCC(=O)NCc2ccccc2F)C1` (configuration not stated), with -4.12%; and `CCCNc1c(NC(=O)NCCOC)c(=O)oc2ccccc12`, with -24.7%; and `CC(NS(C)(=O)=O)C(=O)N1CCCN(Cc2cscn2)CC1` (configuration not stated), with 48.9%. To `Cc1ccc(CN(C)c2cc(N3CCCC3CO)ncn2)s1` (configuration not stated) belongs -21.4%; to `Cn1cnc2c1C(COCC1CCOCC1)CN(c1ncccn1)C2` (configuration not stated), 33.4%. Then `Cc1nn(C)cc1C(=O)N1CCCC(n2cncn2)C1` (configuration not stated), with 9.14%; and `O=C(CC1CCc2ccccc21)NCCSc1ccccn1` (configuration not stated), with -8.25%; and `COC(=O)c1ccc(CN2CCC(c3n[nH]c(C)n3)CC2)s1`, with 16.3%. Consider `Cc1cnc(C2CCCN(C(=O)c3c[nH]c(=O)[nH]c3=O)C2)s1` (configuration not stated), for which the INHIBITION was determined as 38.2%.

In the case of `O=C1CN(Cc2cn(C3CCN(C4CSCCSC4)CC3)nn2)CCN1`, the INHIBITION is 65.6%.

For the compound `Cc1noc(COCC(=O)Nc2cc(C)c(Br)cn2)n1`, the INHIBITION is recorded as -21.8%. Take `c1cncc(COCc2n[nH]c3c2CN(Cc2ccco2)C3)c1`: the INHIBITION turned out to be 61.9%. Then `CN(C)C(=O)[C@H]1C[C@H]2OCC[C@H]2N(Cc2ccc3c(c2)OCO3)C1`, with 28.7%; and `Cn1cc(CCNC(=O)NCc2ccc3c(c2)OCCO3)cn1`, with 24.5%; and `CSc1nc2ncc3c(=O)n(C)ccc3n2n1`, with -3.73%. Then `O=C(CN1CCCCC1Cn1cncn1)NC1CCN(C2CC2)CC1` (configuration not stated), with 70.1%. To `O=C(NCC1CC1)[C@H]1C[C@@H]2CCN(Cc3ccc4c(c3)OCO4)C[C@@H]2O1` belongs 30.4%; to `Cc1cccc(CN2C[C@@H]3OCCN(c4cnccn4)[C@@H]3C2)n1`, -18.5%.

Consider `Cc1cc(NC(=O)NCC2CCN(C(C)C)C2)no1` (configuration not stated), for which the INHIBITION is -25.8%. Then `c1ccc(C(CC2CN(Cc3ncc[nH]3)CCO2)c2ccccc2)cc1` (configuration not stated), with 43.9%.

As for `Cc1nc(N)ncc1C(=O)N1CCCC(CCc2ccc(F)c(F)c2)C1` (configuration not stated), the INHIBITION was found to be 38.5%. For `Cc1cc(-c2nn(C)c(Cl)c2CN2Cc3ccccc3C(O)C2)no1` (configuration not stated), the INHIBITION was 51.8%. To `Cc1cccc(Nc2ccc(C3CCN(Cc4ncc[nH]4)CC3)nc2)n1` belongs 36%; to `CCCc1nc(N2CC[C@@H](c3ccc4c(c3)OCO4)[C@H](O)C2)no1`, 19.4%; to `Cc1ccc(-n2nc(C)cc2N)nn1`, -24.2%.

Take `Cc1ccc(S(=O)(=O)NC[C@H]2OC[C@@H](NCc3cccs3)[C@@H]2O)cc1`: the INHIBITION was 52.5%. Then `c1cc(CNCC2CNc3ccnn3C2)cc(Cn2cccn2)c1` (configuration not stated), with 50.5%. Then `CN1CC(=O)N(c2cccc(F)c2)CC12CCN(S(C)(=O)=O)C2` (configuration not stated), with -5.12%; and `COCc1cncc2c1CCN(C(=O)c1cscn1)C2`, with 21.3%. To `CC(C)c1cc(NCC2(CO)CCC2)ncn1` belongs 66.7%; to `Cc1nc(C(=O)N2CCCC(c3cccc(-n4ccnc4)n3)C2)co1` (configuration not stated), 29.6%; to `O=C1CC[C@H]2[C@H](CCN2C(=O)C2CCOCC2)N1Cc1ccncc1`, 7.11%.

For the compound `Cn1nc(CN2CCCCC2)c2c1CN(C(=O)Nc1cccc(F)c1)C2`, the INHIBITION stood at 79.6%. With `COc1cccc(C(=O)N2CCc3c(nc(N)[nH]c3=O)C2)c1OC`, the INHIBITION stood at -6.91%.

On to `O=C1CCCC2=Nc3nonc3NC(c3cc(Cl)ccc3F)C12` (configuration not stated), for which the INHIBITION is 76.8%. To `COCCN(C)c1cnn(C)c(=O)c1Br` belongs 17.5%; to `Cc1cc(N)nc(SC2CCN(c3ccccc3)C2=O)n1` (configuration not stated), 6.94%. In the case of `O=C(Cc1ccccc1F)N1CCN(Cc2noc(C3CC3)n2)CC1`, the INHIBITION turned out to be 52.3%. To `CN1CCC(NC(=O)Nc2cnn(-c3ccccc3Cl)c2)CC1` belongs -10.1%. For `CC(C)c1nc(CN(C)Cc2ccc(F)cc2)cs1`, the INHIBITION was 20.4%. In the case of `CCOC(=O)NCc1nn(CCN2CCCC2)c(=O)c2ccccc12`, the INHIBITION was 48.8%.
